According to PubChem BioAssay AID1376 (SRMLSC, 2008):
The whole screen tested about 220,000 compounds, of which about 530 (0.24%) were called active. This is one part of a sample in which actives are shown more often than they occur. Results with a measured potency or affinity are listed apart. Values without a mark were called inactive. Cut-off read from the data, not from the text of the source: active = inhibition above about 13%; inconclusive = no clear call, values can overlap the other calls; inactive = below that.

These compounds were tested against Bifunctional protein GlmU (Mycobacterium tuberculosis (strain ATCC 25618 / H37Rv)) (UniProt P9WMN3) (assay: inhibition of mycobacterial GlmU enzyme – biochemical, glucosamine-1-phosphate acetyltransferase (AID 1376;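 note: 0% = complete reaction with vehicle and 100% = reaction without substrate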)). Conditions: M. tuberculosis GlmU acetyltransferase enzyme assay; stronger effect = higher value;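 tested at 30 µM in the primary screen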.
Sequence of Bifunctional protein GlmU (Mycobacterium tuberculosis (strain ATCC 25618 / H37Rv)) (P9WMN3 whole entry, looked up): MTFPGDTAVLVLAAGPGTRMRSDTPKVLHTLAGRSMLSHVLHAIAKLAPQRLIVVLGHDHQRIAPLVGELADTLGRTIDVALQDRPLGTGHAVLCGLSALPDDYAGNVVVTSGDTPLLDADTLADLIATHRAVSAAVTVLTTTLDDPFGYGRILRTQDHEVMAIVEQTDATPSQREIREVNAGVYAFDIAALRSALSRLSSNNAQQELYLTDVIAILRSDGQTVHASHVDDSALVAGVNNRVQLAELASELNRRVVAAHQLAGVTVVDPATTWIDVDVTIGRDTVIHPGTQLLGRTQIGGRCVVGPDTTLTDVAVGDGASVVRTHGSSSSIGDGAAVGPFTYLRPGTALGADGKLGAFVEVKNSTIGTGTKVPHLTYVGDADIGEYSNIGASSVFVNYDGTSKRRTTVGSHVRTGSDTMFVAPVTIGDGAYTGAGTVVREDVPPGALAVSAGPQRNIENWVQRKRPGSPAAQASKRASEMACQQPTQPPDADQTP

| Structure (SMILES) | inhibition |
| --- | --- |
| COc1ccc(N2CCN(C(CNC(=O)C(=O)NCCCn3ccnc3)c3cccnc3)CC2)cc1 (configuration not stated) | 4.95% |
| COc1ccc(C(=O)CSc2nnc(-c3ccco3)c(-c3ccco3)n2)cc1 | 12.8% (active) |
| COc1ccc(-c2c(-c3ccc(OCC(=O)NN)cc3O)n[nH]c2C(F)(F)F)cc1 | 13.2% (active) |
| Cc1cccc(NC(=O)CN2C(=O)S/C(=C\c3ccc(O)c([N+](=O)[O-])c3)C2=O)c1 | 3.95% |
| Cc1ccsc1/C=N/NC(=S)NCc1ccccc1 | 0.62% |
| COc1ccc(/C=N/n2c(-c3ccco3)nc3ccccc3c2=O)cc1 | -1.21% |
| CSc1ncccc1C(=O)OCC(=O)NC1CCS(=O)(=O)C1 (configuration not stated) | 3.34% |
| CCC(C)(C(=O)NC1CCCCC1)N(C)C(=O)c1ccccn1 (configuration not stated) | 14.8% (active) |
| Cc1ccc(NC(=O)CN(C)C(=O)c2ccc(S(=O)(=O)N(C)c3ccccc3)cc2)cc1 | 2.55% |
| Cc1[nH]c(=O)[nH]c(=O)c1/C=N/NC(=O)[C@@H](NC(=O)OC(C)(C)C)C(C)C | -0.37% |
| CC(=O)N1C(Nc2ccc(Cl)cc2)CCN1c1ccccc1 (configuration not stated) | 13.2% (active) |
| Cc1cc(/C=C2\C(=O)NC(=O)N(Cc3ccco3)C2=O)c(C)n1-c1ccc(C(=O)O)cc1 | 9.99% |
| CCCCC(=O)Nc1nc(C)c(C(C)=O)s1 | -1.28% |
| Cc1c(O)c2ccccc2oc1=O | 1.82% |
| NC(=S)n1[nH]c(-c2ccc([N+](=O)[O-])cc2)c(N=Nc2ccccc2[N+](=O)[O-])c1=O | -2.18% |
| CC(C)(C)NC(=S)Nc1ccc(Br)cc1 | 1.07% |
| CNCc1nc2ccccc2[nH]1 | 2.1% |
| CC(=O)NNC(=O)c1cc2sccc2s1 | 0.49% |
| O=C1C2C3C=CC(C3)C2C(=O)N1CCCCN1C(=O)C2C3C=CC(C3)C2C1=O (configuration not stated) | 4.77% |
| Fc1ccc(N2CCN(c3ncnc4nc[nH]c34)CC2)cc1 | 4.66% |
| O=C(/C=C/c1ccco1)NC(=S)Nc1cccc(-c2nc3ccccc3s2)c1 | -0.02% |

| Structure (SMILES) | inhibition |
| --- | --- |
| CN1C(=O)NC(=O)/C(=C/c2ccc(C(=O)O)cc2)C1=O | 2.77% |
| CCOC(=O)Cn1c(-c2ccccc2)ccc(C#N)c1=O | -5.69% |
| O=C(O)CN1C(=O)/C(=C/c2ccc(SCc3ccccc3)o2)SC1=S | 18.9% |
| N#C/C(=C/c1cccn1-c1cccc(C(=O)O)c1)c1ccc(F)cc1 | 2.91% |
| Cc1cc(C)nc(Sc2ccc(/C=C(\C#N)C(=O)Nc3ccccc3)o2)n1 | -0.9% |
| O=C1N=c2ccccc2=C1c1sc(NS(=O)(=O)Cc2ccccc2)nc1O | 5.63% |
| Cc1ccc(NC(=O)CCC(=O)OC(C(=O)c2ccc(C)c(C)c2)c2ccccc2)c(C)c1 (configuration not stated) | 1.52% |
| O=C(N/N=C/c1ccc(-c2cccc([N+](=O)[O-])c2)o1)c1ccccc1O | 0.51% |
| CSc1nc(Cl)cc(N2CCOCC2)n1 | 3.3% |
| Cc1coc(NC(=O)CSc2nc(-c3ccc(Cl)cc3)cc(C(F)(F)F)c2C#N)n1 | 3.77% |
| C/C(Cl)=C/Cn1c(NCCCn2ccnc2)nc2c1c(=O)[nH]c(=O)n2C | -3.26% |
| C=CCn1c(Sc2ncc([N+](=O)[O-])s2)n[nH]c1=O | 7.87% |
| Cc1cccc(N=C2NC(=O)/C(=C/C=C/c3ccco3)S2)c1 | 13.5% (active) |
| CCc1sc(-c2ccccc2)nc1C(=O)OC | -3.08% |
| Cc1cc(Cl)ccc1OCC(=O)OCC(=O)Nc1ccc(F)c([N+](=O)[O-])c1 | 4.62% |
| COc1ccc(/C=N/Nc2nc3ccccc3s2)cc1O | -3.48% |
| O=C(Cc1ccccc1[N+](=O)[O-])NCc1ccc2c(c1)OCO2 | 14% (active) |
| O=C(Cc1cc(=O)[nH][nH]1)N/N=C/C=C/c1ccccc1 | 3.75% |
| c1ccc(CSc2nnc(-c3cccs3)n2Cc2ccco2)cc1 | -1.39% |
| Cc1cccc(OCc2nnc(SCc3cc(=O)n4cc(Br)ccc4n3)o2)c1 | 7.11% |
| O=C(O)c1cc([N+](=O)[O-])ccc1C(=O)Nc1ccccc1 | 0.35% |

| Structure (SMILES) | inhibition |
| --- | --- |
| C/C(=N\OCc1ccc(C#N)cc1)c1cc2ccccc2o1 | 14% (active) |
| COc1ccc(-c2nnc3ccc(SCC(=O)NCc4ccco4)nn23)cc1 | -0.33% |
| O=C1NC(=Nc2ccc(O)cc2)S/C1=C\C=C\c1ccco1 | 3.62% |
| Cc1ccc2c(C(=O)CN3CCCC3)c(C)[nH]c2c1 | -5.2% |
| N#C/C(=C\c1ccc(Sc2ccccc2)o1)c1nc2ccccc2[nH]1 | -4.05% |
| COc1ccc(C(=O)Cc2ccc(OC)c(OC)c2)cc1 | 0.95% |
| CNc1c([N+](=O)[O-])cnn1-c1ccc(C)cc1 | 5.02% |
| CCCCCCCCCCCC(=O)N/N=C/c1ccco1 | 2.22% |
| CCOc1ccccc1CN1CCC(CO)(CCOc2ccccc2)CC1 | -6.84% |
| CC1=C(C#N)c2nc(N)c(C#N)c(C)c2/C1=C\c1ccc(C)cc1 | 2.53% |
| O=C1NC(=S)S/C1=C/c1ccc(N2CCOCC2)o1 | 11.4% |
| CCOC(=O)C1=C2N(C)c3ccccc3N2CCC1=O | 0.79% |
| CCOc1ccc(N2C(=O)C3C(c4ccccc4)=NN(c4ccccc4)C3C2=O)cc1 (configuration not stated) | 4.13% |
| Cc1nn(C(=O)Cn2ccc([N+](=O)[O-])n2)c(C)c1Br | 17.6% (active) |
| Cc1sc2nc(C3CC3)nc(SCC(=O)N3CC(=O)Nc4ccccc43)c2c1C | 2.43% |
| COCCn1nnnc1C(C(C)C)N(Cc1cccnc1)Cc1cc2cc(OC)ccc2[nH]c1=O (configuration not stated) | 0.94% |
| C=CCOc1ccc(Br)cc1/C=C1/SC(=Nc2ccc(C(=O)O)cc2)NC1=O | 15.9% (active) |
| Cn1cnc([N+](=O)[O-])c1S(=O)(=O)c1cccc(Cl)c1 | 14.8% (active) |
| CCCOC(=O)CSc1nc(N)c(C#N)c(-c2ccco2)c1C#N | 2.41% |
| Cc1ccc2c(C(=O)CN3CCN(c4ccccc4)CC3)c(C)[nH]c2c1 | 14.3% (active) |
